# Reference: PubChem BioAssay (NCI)
# Where “and” joins values, the source holds several entries; their conditions need not be identical. Equal values may be shown once. The panel holds about 83,000 compounds, 20% with a hit somewhere; the sample as a whole holds those more often.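 The test compound was applied at a single concentration to cells in 96-well plates for 48 hours, and percent growth was recorded.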 Calls of active or inactive are those of the source. Rule for the calls: active = growth percent below 10; inactive = the rest.
# System: HL-60(TB) leukemia
# Assay: NCI-60 one-dose screen, 48 h (100 = growth as untreated, 0 = no growth, -100 = all killed)
# Details: 10 µM unless noted
row,Compound,growth
1,COc1ccc(-n2c(NC(=O)N3CCN(C)CC3)c(C#N)c3ccccc32)cc1,74.2% (inactive)
2,COc1ccc(NC(=O)CSc2nnc(-c3ccc4nc(-c5ccc(Cl)cc5)[nH]c4c3)o2)cc1,63% (inactive)
3,O=c1[nH]c2ccccc2cc1CSc1cccc(Nc2nccc(-c3ccc4ccccc4c3)n2)c1,93.5% (inactive)
4,Cc1ccc(NC(=O)CN2CCN(c3ncnc4c3cnn4-c3ccccc3)CC2)cc1,95.4% (inactive)
5,CC(=O)Nc1cccc(-n2c(COc3ccc(I)cc3)nc3ccccc32)c1,116% (inactive) and 92.8% (inactive)
6,C=CC[n+]1cccc2c3ccccc3ccc21,57.2% (inactive)
7,Cc1cc2nc3c([nH]c2cc1C)c1ccc(=O)cc1n3CCN(C)C,16.8% (inactive)
8,Clc1ccc(-c2ccc(OCCCN3CCN(c4ccncc4)CC3)cc2)cc1,-13.9% (active)
9,CC1CCc2c(sc3nc(SCC(=O)c4cccc(Br)c4)n(-c4ccccc4)c(=O)c23)C1 (stereo not given),64.7% (inactive)
10,O=C(/C=C/Nc1ccccc1)c1ccc2c(c1)Nc1ccccc1S2,90.9% (inactive)
11,O=[N+]([O-])c1ccc(-c2nc(-c3ccccc3)c(-c3ccccc3)n2-c2ccc(S(=O)(=O)Nc3ncccn3)cc2)cc1,38.2% (inactive)
12,CN1CCCN(Cc2ccc(C(=O)Nc3cccc(Nc4ccc5cc(O)ccc5n4)c3)cc2C(F)(F)F)CC1,73.7% (inactive)
13,CCOc1ccc(/C=N/NC(=O)Cn2nc(Cc3ccccc3)c3onc(C)c3c2=O)cc1,89.7% (inactive)
14,Cc1ncsc1-c1ccc(CNC(=O)[C@@H]2C[C@@H](O)CN2C(=O)[C@@H](NC(=O)C2(F)CC2)C(C)(C)C)c(OCCOCCOCCOCCOc2nc(Nc3cc(S(C)(=O)=O)ccc3N[C@@H](c3cccc4c3OC(F)(F)O4)c3ncccc3Cl)nc(N3CCNCC3)n2)c1,72% (inactive)
15,CCN(CC)CCOc1ccc(Nc2ncc3cc(-c4ccc(O)c(C#N)c4)c(=O)n(C)c3n2)cc1,87.6% (inactive)
16,Cn1cc(-c2cc(N)n3nc(-c4c[nH]c5ccccc45)cc3n2)c2ccccc21,-24.5% (active)
17,CCCCCCCCc1cccc(CC(=O)Nc2ccc(C)cc2C(=O)O)c1,33.5% [25 µM] (inactive)
18,O=C(c1ccc(Cl)cc1)C1[C@H](c2ccccc2Br)[C@@H](c2ccccc2)NC12C(=O)Nc1ccc(Cl)cc12 (stereo not given in full),32% (inactive)
19,Cc1ccc2c(N)c(C(=O)Nc3ccc(-c4ccccc4)cc3)sc2n1,38.7% (inactive)
20,COC(=O)CSC1=C(C)C(=O)C(OC)=C(OC)C1=O,45.9% (inactive)

row,Compound,growth
1,Cc1ccc([C@H]2C(C(=O)c3ccc(Cl)cc3)C3(N[C@@H]2c2ccccc2)C(=O)Nc2ccc(Br)cc23)cc1 (stereo not given in full),35.1% (inactive)
2,CN1CCN(/C(=N\c2sc(-c3ccccc3)nc2-c2ccccc2)c2ccccc2)CC1,62.9% (inactive)
3,Clc1ccc2c(NCCNC34CC5CC(CC(C5)C3)C4)ccnc2c1,-53.1% (active)
4,O=C(N/N=C/c1occc1Br)c1[nH]c2ccc(Br)cc2c1-c1ccccc1,-34.2% (active)
5,Cc1ccc2sc3c(c2c1)Oc1nc[nH]c(=O)c1C3c1cccc(F)c1 (stereo not given),99.3% (inactive)
6,C=CCn1c(O)c(N=Nc2nc(-c3cc4ccccc4oc3=O)cs2)c2ccccc21,111% (inactive)
7,N#Cc1ccc(-c2nn(-c3ccc(C(=O)O)cc3)cc2CNc2cccc(Br)c2)cc1,47% (inactive)
8,CCCn1c(=O)c2[nH]c(-c3ccc(OCc4nc5ccc(C)cc5[nH]4)cc3)nc2n(CCC)c1=O,4.56% (active)
9,CC(C)CCSc1nc(NC2CC2)c(C#N)c(-c2ccc(C(C)C)cc2)n1,80.4% (inactive)
10,Cc1ccc(S(=O)(=O)c2nc(S(=O)(=O)c3ccc(C)cc3)c(N3CCC(O)CC3)s2)cc1,35.5% (inactive)
11,COC(=O)C[C@](O)(CCCC(C)(C)O)C(=O)O[C@H]1C(OC)=C[C@@]23CCCN2CCc2cc4c(cc2[C@@H]13)OCO4,-30.3% (active)
12,Nc1cccc(SCc2cc3ccccc3[nH]c2=O)c1,42.2% (inactive)
13,N/C(=N\c1nc2ccc([N+](=O)[O-])cc2s1)NC(=O)Nc1ccccc1Cl,67.3% (inactive)
14,Cc1ccc(S(=O)(=O)Nc2ccc(-c3ccc4c(c3)NC(=O)/C4=C\c3ccc[nH]3)cc2)cc1,39.3% (inactive)
15,CCc1ccccc1-c1nc(CN[C@@H]2C[C@@H]3C[C@H]([C@H]2C)C3(C)C)c(C)o1,-35.9% (active)
16,COc1ccc(OC)c(-n2cc(C#N)c(N)c2C(=O)c2ccc(Cl)cc2Cl)c1,2.46% (active)
17,CC1=C(C(=O)OC(C)C)C(c2ccc(O)cc2)NC(=O)N1 (stereo not given),90.2% (inactive)
18,O=C(Cc1ccc2c(c1)CN(C1CCC(=O)NC1=O)C2=O)NCCc1ccccc1 (stereo not given),-19.2% (active)
19,CCCCSc1nc(Nc2ccc(S(N)(=O)=O)cc2)c(C#N)c(-c2cc(OC)c(OC)c(OC)c2)n1,-28% (active)
20,O=c1oc2ccccc2cc1-c1csc(N2N=C(c3ccccc3)CC2c2ccc(N3CCOCC3)cc2)n1 (stereo not given),96.5% (inactive)
